Experimental findings from PubChem BioAssay (NCI) are described below.

About 79,000 compounds went through this panel and 15% of them were active in at least one assay; those are over-represented in the sample as a whole. A number with no mark means an inactive call. Calls of active or inactive are those of the source. No stated cut-off is given here; in the data, active means growth inhibition above about 70%; inactive means the rest.

Assay [1] is described as follows: NCI Yeast Anticancer Drug Screen. Data for the rad50 strain (AID 155).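 Further: 0% = growth of vehicle-only cultures of the same strain.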 Conditions: S. cerevisiae rad50 strain growth inhibition, stronger effect = higher value. The procedure, abridged:
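Readout: growth inhibition relative to vehicle-treated cultures. Compound exposure was carried out in a genetically defined yeast strain deficient in DNA damage repair.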

Assay [2] in a line: NCI Yeast Anticancer Drug Screen. Data for the mec2-1 strain (AID 157). Conditions: S. cerevisiae mec2-1 strain, stronger effect = higher value. The essentials: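 Cells of the genetically defined mec2-1 yeast strain are incubated with test compound. Inhibition of growth is calculated against vehicle-treated controls.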
The nature of assay [3]: NCI Yeast Anticancer Drug Screen. Data for the sgs1 mgt1 strain (AID 161).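 Further: 0% = growth of cultures given vehicle only.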 Conditions: S. cerevisiae sgs1 mgt1 strain, stronger effect = higher value. The procedure, abridged: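 Test agents were incubated with a DNA-repair-mutant yeast strain. Growth was then read and compared against vehicle-treated controls.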
Assay [4] in a line: NCI Yeast Anticancer Drug Screen. Data for the cln2 rad14 strain (AID 165).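 Further: 0% = growth equal to vehicle treated cultures.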 Conditions: S. cerevisiae cln2 rad14 strain, stronger effect = higher value. The procedure, abridged:
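The screen exposed genetically defined yeast (cln2 rad14) to test compounds and scored growth inhibition relative to vehicle-treated controls.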

Assay [5] in a line: NCI Yeast Anticancer Drug Screen. Data for the bub3 strain (AID 167). The settings on record: S. cerevisiae bub3 mutant strain, stronger effect = higher value. The procedure, abridged: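 Readout: yeast growth inhibition, expressed relative to vehicle-only wells. The test organism is a mutant strain from a panel with lesions in DNA repair or checkpoint genes.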
A short description of assay [6]: NCI Yeast Anticancer Drug Screen. Data for the mlh1 rad18 strain (AID 175). The settings on record: S. cerevisiae mlh1 rad18 strain growth inhibition, stronger effect = higher value. The procedure, abridged: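 Compound-treated yeast growth, normalised to vehicle controls. Strain bears defined DNA repair mutations.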
The mark [7] stands for this setting: at 5.0 µM (retest, dose inferred, filed as 0.5).
The mark [8] stands for this setting: at 50.0 µM (retest, dose inferred, filed as 5.0).

As for `OCc1ccc(OCc2ccccc2)c(OCc2ccccc2)c1`, the growth inhibition in assay [1] (setting [7]) was 6%; in assay [1] (setting [8]), 15%; in assay [1] (at 50.0 µM), 88.2% (active); in assay [2] (setting [7]), 7%; in assay [2] (setting [8]) it was 14%; in assay [2] (at 50.0 µM), 77.1% (active). Also, the growth inhibition in assay [3] (setting [7]) was -8%; in assay [3] (setting [8]), 47%; in assay [3] (at 50.0 µM), 92.8% (active); in assay [4] (setting [7]) it was 51%; in assay [4] (setting [8]) it was 26%; in assay [4] (at 50.0 µM), 80.3% (active). Moreover, the growth inhibition in assay [5] (setting [7]) is 10%; in assay [5] (setting [8]), 55%; in assay [5] (at 50.0 µM), 94.5% (active); in assay [6] (setting [7]), 0%; in assay [6] (setting [8]) it was 62%; in assay [6] (at 50.0 µM), 96.5% (active).

As to `Cc1ccc2c(c1)[n+]([O-])c(N)c(C#N)[n+]2[O-]`, the growth inhibition was 0% in assay [1] (setting [7]); 97% (active) in assay [1] (setting [8]); 68.5% in assay [1] (at 50.0 µM); -22% in assay [2] (setting [7]); 98% (active) in assay [2] (setting [8]); 25.8% in assay [2] (at 50.0 µM). Further, the growth inhibition in assay [3] (setting [7]) is -16%; in assay [3] (setting [8]), 97% (active); in assay [3] (at 50.0 µM), 36.3%; in assay [4] (setting [7]) it was -26%; in assay [4] (setting [8]) it was 98% (active); in assay [4] (at 50.0 µM), 15.8%. The growth inhibition in assay [5] (setting [7]) is -31%; in assay [5] (setting [8]), 97% (active); in assay [5] (at 50.0 µM), 29.4%; in assay [6] (setting [7]), -48%; in assay [6] (setting [8]) it was 96% (active); in assay [6] (at 50.0 µM), 62.4%.

Turning to `CN(C)CCC(=O)/C=C/c1ccccc1`, the growth inhibition is -2% in assay [1] (setting [7]); 3% in assay [1] (setting [8]); 53% in assay [1] (at 50.0 µM); -1% in assay [2] (setting [7]); 5% in assay [2] (setting [8]); 38% in assay [2] (at 50.0 µM). For the same compound, the growth inhibition in assay [3] (setting [7]) was -3%; in assay [3] (setting [8]), 1%; in assay [3] (at 50.0 µM) it was 75.9% (active); in assay [4] (setting [7]) it was -2%; in assay [4] (setting [8]) it was 1%; in assay [4] (at 50.0 µM), 38.1%. Also, the growth inhibition was -3% in assay [5] (setting [7]); 11% in assay [5] (setting [8]); 61% in assay [5] (at 50.0 µM); -3% in assay [6] (setting [7]); 4% in assay [6] (setting [8]); 63.1% in assay [6] (at 50.0 µM).

For the compound `C[N+](C)=c1ccc2nc3c(cc(NCCCNc4cc5oc6cc(=[N+](C)C)ccc-6nc5c5ccccc45)c4ccccc43)oc-2c1`, the growth inhibition in assay [1] (setting [7]) was -28%; in assay [1] (setting [8]), 79% (active); in assay [1] (at 50.0 µM) it was 75.8% (active); in assay [2] (setting [7]) it was -7%; in assay [2] (setting [8]), 80% (active); in assay [2] (at 50.0 µM) it was 51%. In addition, the growth inhibition in assay [3] (setting [7]) is -15%; in assay [3] (setting [8]), 70% (active); in assay [3] (at 50.0 µM), 67.5%; in assay [4] (setting [7]), -29%; in assay [4] (setting [8]), 53%; in assay [4] (at 50.0 µM) it was 39.5%. The growth inhibition in assay [5] (setting [7]) is -18%; in assay [5] (setting [8]) it was 72% (active); in assay [5] (at 50.0 µM) it was 64%; in assay [6] (setting [7]), -15%; in assay [6] (setting [8]), 74% (active); in assay [6] (at 50.0 µM), 65.1%.

As for `CCCCCC/C=C\CCCCCCCCCC1=C(CN2CCN(C)CC2)C(=O)C=C(OC)C1=O`, the growth inhibition was 24% in assay [1] (setting [7]); 97% (active) in assay [1] (setting [8]); 89.2% (active) in assay [1] (at 50.0 µM); 24% in assay [2] (setting [7]); 98% (active) in assay [2] (setting [8]); 91.8% (active) in assay [2] (at 50.0 µM). Moreover, the growth inhibition in assay [3] (setting [7]) was 99% (active); in assay [3] (setting [8]) it was 98% (active); in assay [3] (at 50.0 µM), 90.3% (active); in assay [4] (setting [7]) it was 97% (active); in assay [4] (setting [8]), 98% (active); in assay [4] (at 50.0 µM), 89.2% (active). The growth inhibition was 99% (active) in assay [5] (setting [7]); 98% (active) in assay [5] (setting [8]); 91% (active) in assay [5] (at 50.0 µM); 54% in assay [6] (setting [7]); 97% (active) in assay [6] (setting [8]); 88.8% (active) in assay [6] (at 50.0 µM).

In the case of `O/N=C(/C[n+]1csc2ccccc21)c1ccccc1`, the growth inhibition was -6% in assay [1] (setting [7]); 82% (active) in assay [1] (setting [8]); 35.3% in assay [1] (at 50.0 µM); -8% in assay [2] (setting [7]); 34% in assay [2] (setting [8]); 79.5% (active) in assay [2] (at 50.0 µM). Besides, the growth inhibition in assay [3] (setting [7]) is -9%; in assay [3] (setting [8]) it was 87% (active); in assay [3] (at 50.0 µM) it was 73.7% (active); in assay [4] (setting [7]), -6%; in assay [4] (setting [8]) it was 32%; in assay [4] (at 50.0 µM), 37%. The growth inhibition is 12% in assay [5] (setting [7]); 76% (active) in assay [5] (setting [8]); 76.8% (active) in assay [5] (at 50.0 µM); 1% in assay [6] (setting [7]); 88% (active) in assay [6] (setting [8]); 48% in assay [6] (at 50.0 µM).
